Results on 7 sequences are retold here after PMC7862700, “An all-to-all approach to the identification of sequence-specific readers for epigenetic DNA modifications on cytosine”.

Holding throughout (assay): DAPPL (digital affinity profiling via proximity ligation, sequencing); 10 mM Tris-HCl pH 7.5, 50 mM NaCl, 1 mM DTT, 4% glycerol, room temperature, 30 min; GST-TFs on glutathione beads, 16-mer random dsDNA library, 0.1% formaldehyde crosslink after washing; high values mean tight binding
Conditions in all cases: protein: recombinant; tags: N-terminal GST; dsDNA, one strand shown

One experiment has as its target T1, FLI1 (Homo sapiens, UniProt Q01543 1-452).
T1 sequence: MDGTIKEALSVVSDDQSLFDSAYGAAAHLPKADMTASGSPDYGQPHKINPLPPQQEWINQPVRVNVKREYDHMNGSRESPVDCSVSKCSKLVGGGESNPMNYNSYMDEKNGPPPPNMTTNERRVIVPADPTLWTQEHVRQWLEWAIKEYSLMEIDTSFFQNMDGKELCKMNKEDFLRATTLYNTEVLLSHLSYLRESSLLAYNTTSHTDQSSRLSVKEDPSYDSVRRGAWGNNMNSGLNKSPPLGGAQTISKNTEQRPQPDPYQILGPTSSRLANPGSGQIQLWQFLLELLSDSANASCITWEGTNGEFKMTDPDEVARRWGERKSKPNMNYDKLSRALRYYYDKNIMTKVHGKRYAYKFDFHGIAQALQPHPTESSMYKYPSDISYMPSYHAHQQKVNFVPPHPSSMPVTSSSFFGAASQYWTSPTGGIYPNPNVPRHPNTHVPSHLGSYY
In short, it runs like this:
(§1)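 Human transcription factors fused to GST were expressed in yeast, captured on glutathione beads, given DNA barcodes and pooled with a GST-only negative control. Pools were incubated with 200 nmole of a 16-mer random double-stranded DNA library in Tris/NaCl/DTT/glycerol buffer at room temperature for 30 min. They were then washed, crosslinked with 0.1% formaldehyde, proximity-ligated (BsaI/T4 ligase, 1 h, 37 °C), PCR-amplified and sequenced on an Illumina NextSeq500. Binding signal is each 6-mer's read frequency for a factor divided by its frequency for the GST control.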

For the next experiment, the target named is T2, ELK1 (Homo sapiens, UniProt P19419 1-428).
T2 sequence: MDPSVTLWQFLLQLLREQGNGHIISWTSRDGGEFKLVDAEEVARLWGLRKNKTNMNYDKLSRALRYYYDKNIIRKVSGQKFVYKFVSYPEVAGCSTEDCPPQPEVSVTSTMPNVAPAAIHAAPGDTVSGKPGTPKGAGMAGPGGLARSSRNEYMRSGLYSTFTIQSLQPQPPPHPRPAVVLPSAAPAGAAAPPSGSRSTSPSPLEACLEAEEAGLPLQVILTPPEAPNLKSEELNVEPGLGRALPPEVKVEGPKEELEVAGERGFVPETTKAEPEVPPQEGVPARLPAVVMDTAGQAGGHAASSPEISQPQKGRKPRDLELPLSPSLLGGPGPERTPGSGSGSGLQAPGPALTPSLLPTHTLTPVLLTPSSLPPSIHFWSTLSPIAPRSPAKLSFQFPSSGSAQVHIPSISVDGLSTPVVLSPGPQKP
The essentials: as §1

The next experiment has as its target T3, GABPA (Homo sapiens, UniProt Q06546 1-454).
T3 sequence: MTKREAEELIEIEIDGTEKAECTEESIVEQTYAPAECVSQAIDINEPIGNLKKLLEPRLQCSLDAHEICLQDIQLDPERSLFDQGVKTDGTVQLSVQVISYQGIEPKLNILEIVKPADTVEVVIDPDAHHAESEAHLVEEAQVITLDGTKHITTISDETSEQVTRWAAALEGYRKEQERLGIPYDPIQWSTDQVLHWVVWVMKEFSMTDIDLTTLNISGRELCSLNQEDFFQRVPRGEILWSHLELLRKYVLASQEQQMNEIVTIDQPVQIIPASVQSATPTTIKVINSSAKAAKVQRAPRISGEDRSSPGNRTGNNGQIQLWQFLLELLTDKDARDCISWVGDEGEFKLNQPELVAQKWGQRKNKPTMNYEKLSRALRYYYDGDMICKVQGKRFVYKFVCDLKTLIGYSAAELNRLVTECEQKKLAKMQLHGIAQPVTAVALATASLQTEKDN
In short, it runs like this:
as §1

The next experiment has as its target T4, ERG (Homo sapiens, UniProt P11308 1-479).
T4 sequence: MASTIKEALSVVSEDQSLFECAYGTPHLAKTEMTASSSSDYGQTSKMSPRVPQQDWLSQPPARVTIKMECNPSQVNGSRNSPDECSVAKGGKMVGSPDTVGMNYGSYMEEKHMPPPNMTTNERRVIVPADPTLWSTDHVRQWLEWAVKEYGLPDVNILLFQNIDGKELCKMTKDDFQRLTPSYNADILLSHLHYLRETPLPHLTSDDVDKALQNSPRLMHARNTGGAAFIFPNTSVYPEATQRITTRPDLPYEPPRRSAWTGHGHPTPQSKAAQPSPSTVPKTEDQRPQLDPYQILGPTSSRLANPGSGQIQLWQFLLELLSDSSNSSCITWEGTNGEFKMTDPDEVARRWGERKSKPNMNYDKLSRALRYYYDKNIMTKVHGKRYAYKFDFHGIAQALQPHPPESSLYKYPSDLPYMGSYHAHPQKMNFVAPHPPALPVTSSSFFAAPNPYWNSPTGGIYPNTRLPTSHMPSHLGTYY
The essentials:
as §1

Another experiment addresses ELF1 (Homo sapiens, UniProt P32519 1-619). The essentials:
as §1

Another experiment concerns the target T5, EHF (Homo sapiens, UniProt Q9NZC4 1-300).
T5 sequence: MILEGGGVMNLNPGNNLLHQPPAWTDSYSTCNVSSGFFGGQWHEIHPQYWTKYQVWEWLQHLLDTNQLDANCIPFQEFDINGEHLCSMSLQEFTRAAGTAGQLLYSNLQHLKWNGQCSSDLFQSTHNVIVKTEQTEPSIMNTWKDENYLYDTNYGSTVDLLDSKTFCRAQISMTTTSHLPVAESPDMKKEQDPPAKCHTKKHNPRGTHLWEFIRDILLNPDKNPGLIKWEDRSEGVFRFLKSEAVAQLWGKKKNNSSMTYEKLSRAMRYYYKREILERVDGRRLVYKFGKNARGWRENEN
The essentials: as §1

A further experiment addresses SPI1 (Homo sapiens, UniProt P17947 1-270). In short, it runs like this:
as §1

For the next experiment, the target named is SPIB (Homo sapiens, UniProt Q01892 1-262). In short, it runs like this: as §1
Sequence of SPIB (Q01892 whole entry): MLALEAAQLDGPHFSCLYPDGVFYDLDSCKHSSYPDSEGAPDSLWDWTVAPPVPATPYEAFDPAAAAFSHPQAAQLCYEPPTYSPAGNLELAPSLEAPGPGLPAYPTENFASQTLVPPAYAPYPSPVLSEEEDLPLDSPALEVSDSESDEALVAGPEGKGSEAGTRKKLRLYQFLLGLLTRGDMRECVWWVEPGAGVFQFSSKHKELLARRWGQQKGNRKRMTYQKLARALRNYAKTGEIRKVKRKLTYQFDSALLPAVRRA
A further experiment deals with T6, ELK3 (Homo sapiens, UniProt P41970 1-407).
T6 sequence: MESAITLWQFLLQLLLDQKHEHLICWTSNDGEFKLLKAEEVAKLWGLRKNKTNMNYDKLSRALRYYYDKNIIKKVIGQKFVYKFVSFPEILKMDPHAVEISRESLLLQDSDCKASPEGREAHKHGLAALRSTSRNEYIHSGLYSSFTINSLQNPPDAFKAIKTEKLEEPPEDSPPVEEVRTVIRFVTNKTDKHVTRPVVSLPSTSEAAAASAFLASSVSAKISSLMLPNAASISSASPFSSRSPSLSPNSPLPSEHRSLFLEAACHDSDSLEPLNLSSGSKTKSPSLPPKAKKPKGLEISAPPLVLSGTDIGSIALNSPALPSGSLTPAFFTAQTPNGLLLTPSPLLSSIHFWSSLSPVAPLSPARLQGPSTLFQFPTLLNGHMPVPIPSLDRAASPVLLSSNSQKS
In short, it runs like this:
as §1

Sequence of ELF1 (P32519 whole entry): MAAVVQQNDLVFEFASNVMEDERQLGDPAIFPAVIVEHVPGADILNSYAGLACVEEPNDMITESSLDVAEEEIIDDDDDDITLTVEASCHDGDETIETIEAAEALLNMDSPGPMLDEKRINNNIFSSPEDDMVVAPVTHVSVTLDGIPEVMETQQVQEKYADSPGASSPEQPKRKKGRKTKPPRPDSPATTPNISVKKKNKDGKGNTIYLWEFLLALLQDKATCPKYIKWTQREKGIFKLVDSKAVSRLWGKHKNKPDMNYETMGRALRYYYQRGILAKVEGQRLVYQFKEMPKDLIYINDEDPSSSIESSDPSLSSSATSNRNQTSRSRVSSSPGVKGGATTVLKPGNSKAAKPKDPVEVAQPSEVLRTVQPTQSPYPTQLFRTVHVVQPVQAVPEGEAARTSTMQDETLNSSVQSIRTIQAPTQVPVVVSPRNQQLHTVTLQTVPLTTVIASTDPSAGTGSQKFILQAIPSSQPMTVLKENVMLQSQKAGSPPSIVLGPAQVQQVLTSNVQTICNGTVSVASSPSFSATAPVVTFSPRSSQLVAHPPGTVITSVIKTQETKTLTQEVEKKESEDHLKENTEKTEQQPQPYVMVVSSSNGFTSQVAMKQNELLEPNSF

As to TCGATA, the binding signal in the experiment with FLI1 is 1.17 fold enrichment (6-mer frequency, TF over GST control); with ELK1, 1.03 fold enrichment (6-mer frequency, TF over GST control); with GABPA it was 1.08 fold enrichment (6-mer frequency, TF over GST control); with ERG, 1.1 fold enrichment (6-mer frequency, TF over GST control); with ELF1, 1.11 fold enrichment (6-mer frequency, TF over GST control); in the experiment with EHF it was 1.12 fold enrichment (6-mer frequency, TF over GST control). Further, the binding signal in the experiment with SPI1 is 1.12 fold enrichment (6-mer frequency, TF over GST control); with SPIB it was 1.03 fold enrichment (6-mer frequency, TF over GST control); in the experiment with ELK3, 1.06 fold enrichment (6-mer frequency, TF over GST control).
Take CTGATC: the binding signal in the experiment with FLI1 is 1.16 fold enrichment (6-mer frequency, TF over GST control); with ELK1, 1.54 fold enrichment (6-mer frequency, TF over GST control); in the experiment with GABPA it was 1.4 fold enrichment (6-mer frequency, TF over GST control); with ERG it was 1.42 fold enrichment (6-mer frequency, TF over GST control); with ELF1 it was 1.4 fold enrichment (6-mer frequency, TF over GST control); in the experiment with EHF, 1.39 fold enrichment (6-mer frequency, TF over GST control). Moreover, the binding signal is 1.27 fold enrichment (6-mer frequency, TF over GST control) with SPI1; 1.4 fold enrichment (6-mer frequency, TF over GST control) in the experiment with SPIB; 1.4 fold enrichment (6-mer frequency, TF over GST control) with ELK3.
Consider TGCACA, for which the binding signal was 1.18 fold enrichment (6-mer frequency, TF over GST control) in the experiment with FLI1; 1.18 fold enrichment (6-mer frequency, TF over GST control) in the experiment with ELK1; 1.03 fold enrichment (6-mer frequency, TF over GST control) in the experiment with GABPA; 1.09 fold enrichment (6-mer frequency, TF over GST control) in the experiment with ERG; 1.1 fold enrichment (6-mer frequency, TF over GST control) with ELF1; 1.02 fold enrichment (6-mer frequency, TF over GST control) with EHF. Besides, the binding signal was 1.05 fold enrichment (6-mer frequency, TF over GST control) in the experiment with SPI1; 1.13 fold enrichment (6-mer frequency, TF over GST control) with SPIB; 1.2 fold enrichment (6-mer frequency, TF over GST control) with ELK3.
With GCGTTT, the binding signal was 1.1 fold enrichment (6-mer frequency, TF over GST control) with FLI1; 1.04 fold enrichment (6-mer frequency, TF over GST control) in the experiment with ELK1; 1.11 fold enrichment (6-mer frequency, TF over GST control) with GABPA; 1.14 fold enrichment (6-mer frequency, TF over GST control) in the experiment with ERG; 1.08 fold enrichment (6-mer frequency, TF over GST control) with ELF1; 1.14 fold enrichment (6-mer frequency, TF over GST control) in the experiment with EHF. Further, the binding signal in the experiment with SPI1 is 1.05 fold enrichment (6-mer frequency, TF over GST control); in the experiment with SPIB, 1.13 fold enrichment (6-mer frequency, TF over GST control); with ELK3, 1.2 fold enrichment (6-mer frequency, TF over GST control).
For the sequence CTAAAG, the binding signal was 1.39 fold enrichment (6-mer frequency, TF over GST control) in the experiment with FLI1; 1.35 fold enrichment (6-mer frequency, TF over GST control) with ELK1; 1.45 fold enrichment (6-mer frequency, TF over GST control) in the experiment with GABPA; 1.36 fold enrichment (6-mer frequency, TF over GST control) with ERG; 1.39 fold enrichment (6-mer frequency, TF over GST control) with ELF1; 1.35 fold enrichment (6-mer frequency, TF over GST control) with EHF. Also, the binding signal was 1.3 fold enrichment (6-mer frequency, TF over GST control) with SPI1; 1.31 fold enrichment (6-mer frequency, TF over GST control) with SPIB; 1.49 fold enrichment (6-mer frequency, TF over GST control) with ELK3.
Turning to ATCATG, the binding signal with FLI1 was 1.21 fold enrichment (6-mer frequency, TF over GST control); with ELK1, 1.15 fold enrichment (6-mer frequency, TF over GST control); in the experiment with GABPA, 1.22 fold enrichment (6-mer frequency, TF over GST control); in the experiment with ERG it was 1.1 fold enrichment (6-mer frequency, TF over GST control); with ELF1, 1.17 fold enrichment (6-mer frequency, TF over GST control); with EHF, 1.19 fold enrichment (6-mer frequency, TF over GST control). Besides, the binding signal with SPI1 was 1.06 fold enrichment (6-mer frequency, TF over GST control); with SPIB it was 1.14 fold enrichment (6-mer frequency, TF over GST control); in the experiment with ELK3 it was 1.15 fold enrichment (6-mer frequency, TF over GST control).
In the case of GCAAAT, the binding signal with FLI1 is 1.05 fold enrichment (6-mer frequency, TF over GST control); with ELK1, 1.04 fold enrichment (6-mer frequency, TF over GST control); with GABPA it was 1.04 fold enrichment (6-mer frequency, TF over GST control); with ERG, 1.18 fold enrichment (6-mer frequency, TF over GST control); with ELF1 it was 1.11 fold enrichment (6-mer frequency, TF over GST control); in the experiment with EHF, 1.03 fold enrichment (6-mer frequency, TF over GST control). Besides, the binding signal is 1.02 fold enrichment (6-mer frequency, TF over GST control) in the experiment with SPI1; 1.14 fold enrichment (6-mer frequency, TF over GST control) in the experiment with SPIB; 1.01 fold enrichment (6-mer frequency, TF over GST control) with ELK3.
